# A selection: hits, their analogues and other compounds. The true share with any hit is near 19%.
# TDP1 inh – qHTS Assay for Inhibitors of Tyrosyl-DNA Phosphodiesterase (TDP1) | AID 485290, 2010 | Potency, µM (top dose mostly 130 µM), for the others: top-dose activity change, negative = inhibition, most hits filed as inhibitors | recombinant TDP1, AlphaScreen DNA substrate cleavage | Tyrosyl-DNA phosphodiesterase 1 (Homo sapiens), Q9NUW8 | hit rate 0.28% among 350,000; further: nearly all actives have a fitted effect of over 40% in size
# Target sequence (Q9NUW8 whole entry, looked up): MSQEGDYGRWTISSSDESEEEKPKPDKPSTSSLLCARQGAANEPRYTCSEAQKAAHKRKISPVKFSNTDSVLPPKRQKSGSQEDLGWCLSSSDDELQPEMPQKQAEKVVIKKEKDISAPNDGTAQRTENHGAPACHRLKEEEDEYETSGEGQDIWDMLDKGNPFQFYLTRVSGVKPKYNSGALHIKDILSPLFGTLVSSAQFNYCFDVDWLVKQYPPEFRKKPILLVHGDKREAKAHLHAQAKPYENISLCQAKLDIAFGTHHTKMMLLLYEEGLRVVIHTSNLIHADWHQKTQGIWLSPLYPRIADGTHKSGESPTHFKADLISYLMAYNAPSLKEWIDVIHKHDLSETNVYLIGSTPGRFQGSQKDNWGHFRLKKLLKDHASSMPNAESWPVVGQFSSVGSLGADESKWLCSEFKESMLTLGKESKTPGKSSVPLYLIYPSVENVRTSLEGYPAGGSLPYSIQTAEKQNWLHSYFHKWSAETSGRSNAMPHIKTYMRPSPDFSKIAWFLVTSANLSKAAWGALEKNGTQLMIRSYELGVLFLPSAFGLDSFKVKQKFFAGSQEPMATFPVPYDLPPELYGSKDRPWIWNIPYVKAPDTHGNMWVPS
#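 Recombinant human Tdp1 (E. coli-expressed, 1 nM final) preincubated with compounds 15 min at room temperature, then 5'-biotin/3'-phosphotyrosine-FITC DNA substrate (15 nM final) added for 5 min. AlphaScreen beads (10 ug/ml final) added 10 min; cleavage lowers signal.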
# TDP1 cell noCPT – qHTS for Inhibitors of human tyrosyl-DNA phosphodiesterase 1 (TDP1): qHTS in cells in absence of CPT; DT40 Tdp1-/- hTDP1 cells, no CPT, ATP luminescence, 48 h; Potency, µM (highest dose often 46.2 µM), inactives show at the top dose activity change, negative = growth inhibition, actives largely listed as inhibitors; hit rate 15% among 420,000; further: nearly all actives have a fitted effect of over 55% in size
#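 DT40 Tdp1-/-;hTDP1 cells, no CPT (DMSO vehicle only), 400 cells/well; compounds pin-transferred; ≥48 hr, 37 °C; CellTiter-Glo 30 min RT dark, luminescence read.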
# Gal4-VP16 FLuc – VP16 counterscreen qHTS for inhibitors of ROR gamma transcriptional activity; Drosophila S2 Gal4-VP16 UAS-luciferase, luminescence, 20 h; hit rate 3.5% among 310,000; AID 2546, 2010; Potency, µM (highest dose often 53.6 µM), without a hit: top-dose activity, negative = inhibition, usual class: inhibitors;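 further: Gal4-VP16 expression switched on by copper sulfate through the metallothionein promoter; nearly all actives have a fitted effect of over 50% in size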
# RORg inh – qHTS for inhibitors of ROR gamma transcriptional activity | hit rate 5.4% among 310,000 | Drosophila S2 Gal4-RORgamma UAS-luciferase reporter, 20 h | AID 2551, 2010 | Potency, µM (series often up to 53.6 µM), inactives show at the top dose activity change, negative = inhibition, actives largely listed as inhibitors; further: nearly all actives have a fitted effect of over 60% in size
#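 Luminescence from a UAS-regulated Photinus luciferase reporter in stably transfected Drosophila Schneider cells is measured; decreased signal marks ROR gamma inhibition. Fusion expression is induced by 700 uM copper sulfate for 20 hr.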
# DT40 TDP1 CPT – qHTS for Inhibitors of human tyrosyl-DNA phosphodiesterase 1 (TDP1): qHTS in cells in presence of CPT; chicken DT40 Tdp1-/-;hTDP1 cells + 20 nM CPT, ATP luminescence, 48 h; Potency, µM (highest dose often 46.2 µM), without a hit: at the highest dose activity change, negative = growth inhibition, hits mostly inhibitors; hit rate 12% among 420,000; AID 686979, 2013; further: nearly all actives have a fitted effect of over 55% in size
#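 Chicken DT40 Tdp1-/- cells complemented with human TDP1, 400 cells/well, exposed to compounds plus 20 nM camptothecin for at least 48 h at 37 C; viability read as ATP content by CellTiter-Glo luminescence.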
# * marks the source's active call; other numbers are inactive results; u = inconclusive; x = no result shown; ! = a repeat was not active; [ ] = another dose, or the depositor's remark. The call rests on the fitted dose curve; in most records, active means well fitted curve in the direction sought with a large enough effect; inconclusive means small, poorly fitted or top-dose-only effect, or another doubt; inactive means no such curve, though single readings can be large; an effect the other way counts as inactive or inconclusive. On the % scale 0 is the no-effect control and ±100 the full control effect; potency means the concentration at half of the fitted maximal effect.
SMILES,TDP1 inh,TDP1 cell noCPT,Gal4-VP16 FLuc,RORg inh,DT40 TDP1 CPT
O=C(CN1CC[n+]2c(-c3ccccc3)csc21)c1ccc(Br)cc1,0%,2.1µM*,u,u,2.9µM*
Cc1cccc(C(=O)Nc2ccc(C(=O)/C=C/c3ccncc3)cc2)c1,x,u,13µM*,u,u
Cc1cc(OC(=O)C(c2ccccc2)c2ccccc2)c([N+](=O)[O-])c(=O)[nH]1,0%,0%,4%,-9%,-2%
CC1CN(c2nc3ccccc3nc2SCC(=O)Nc2ccc(F)cc2)CC(C)O1 (centres undefined),x,u,3%,-26%,15µM*
O=C(Cn1cc(S(=O)(=O)Cc2ccccc2F)c2ccccc21)NCc1ccccc1,4%,-1%,x,x,-13%
CCOc1ccc(C2CC(=O)n3nc(C45CC6CC(CC(C6)C4)C5)nc3S2)cc1OC (centres undefined),7%,-21%,-9%,-24%,-2%
CCCC[C@H]1COCCS(=O)(=O)N1Cc1ccc(F)cc1,x,u,4%,-25%,u
CC1CCC(C(C)C)C(OCC(O)CNC(C)C)C1 (centres undefined),x,u,-11%,-17%,23µM*
CCCCNC(=O)CCc1c(C)nc2c(c(C)nn2-c2ccccc2)c1C,-5%,18µM*,-4%,17%,18µM*
COc1ccc(S(=O)(=O)Nc2cc(Cl)ccc2OC)cc1,7%,2.3µM*,-1%,26%,2.3µM*
CCOC(=O)N1CCN(S(=O)(=O)c2ccc(C(=O)NNc3nc4c(C)cccc4s3)cc2)CC1,11%,16µM*,5µM*,10µM*,16µM*
O=C(CCl)NCCCCCCCCCNC(=O)CCl,2%,6.5µM*,u,-44%,4.6µM*
CN1CCN(CCCNc2nc3ccccc3c3nc(-c4ccccc4)nn23)CC1,x,13µM*,x,x,u
O=C1CN(C(=O)CNCc2cccc(Cl)c2)c2ccccc2N1,-5%,6%,0%,2%,-1%
COC(=O)c1cc(OC)c(OC)cc1NC(=O)Nc1ccccc1OC,3%,3%,-4%,-1%,-15%
COc1ccc([N+](=O)[O-])cc1N(CC(O)CN1CCCCC1)S(=O)(=O)c1ccc(C)cc1 (centres undefined),3%,-16%,-16%,10%,2%
CC1(C)CC(=O)C(C=NCC(N)=O)=C(O)C1,7%,4%,-10%,-9%,-21%
O=C(NCc1ccco1)NC1CCCCC1,0%,-40%,-4%,u,3%
O=C(O)/C=C1\NC(=O)c2ccccc21,1%,-2%,-6%,-16%,11%
CC(C)C(=O)Nc1sc2c(c1-c1nc3ccccc3[nH]1)CCCC2,4%,u,0%,11µM*,u
CCOCCCNC(=S)N1CCCN(c2nc3c(C)c(C)ccc3cc2C#N)CC1,8%,u,1%,7%,u
Cc1cc(C)c2oc(-c3ccc(C)c(NC(=S)NC(=O)/C=C/c4ccco4)c3)nc2c1,0%,u,1.4µM*,0.25µM*,u
COc1cccc(-n2cc(CNCc3cn(C)nc3-c3ccccc3F)cn2)c1,3%,26µM*,u,14%,u

# Screening results (PubChem)
